Activity calls are given as the source filed them. How the source made its calls: active means hit-call score of the fitted dose curve at least 0.9, where 1 is the maximum; inactive means score below 0.9.
Legend:
[1] = read-out: Interleukin-1 alpha (IL1a), IL1A (gene 3552); experiment: BSK_KF3CT_IL1a: BioMAP Diversity Plus: KF3CT Assay for Interleukin-1 alpha (IL1a) Biomarker Activity (AID 2283070); details: primary human keratinocytes with fibroblasts; actives raise or lower the signal
Method in brief: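 Human keratinocyte plus foreskin fibroblast primary co-culture, sampled 24 h after chemical dosing. IL-1a measured by ELISA; responses fitted bidirectionally against DMSO baseline (negative control), so gain or loss of signal both count.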

[2] = read-out: TIMP metallopeptidase inhibitor 2 (TIMP2), TIMP2 (gene 7077); experiment: BSK_KF3CT_TIMP2: BioMAP Diversity Plus: KF3CT Assay for TIMP metallopeptidase inhibitor 2 (TIMP2) Biomarker Activity (AID 2283071); details: primary human keratinocytes with fibroblasts; actives raise or lower the signal
Method in brief: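 Human primary keratinocyte/foreskin fibroblast co-culture dosed with chemical and sampled at 24 h. TIMP-2 levels quantified by ELISA; bidirectional fitting against DMSO negative control as baseline.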

[3] = read-out: Transforming growth factor beta 1 (TGFb1), TGFB1 (gene 7040); experiment: BSK_KF3CT_TGFb1: BioMAP Diversity Plus: KF3CT Assay for Transforming growth factor beta 1 (TGFb1) Biomarker Activity (AID 2283072); details: primary human keratinocytes with fibroblasts; actives raise or lower the signal
Method in brief: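 Human keratinocyte plus foreskin fibroblast primary co-culture, dosed with chemical for 24 h. TGF-b1 quantified by ELISA. Activity fitted bidirectionally against DMSO negative control as baseline.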

[4] = read-out: C-C motif chemokine 2 (Homo sapiens) (UniProt P13500); experiment: BSK_KF3CT_MCP1: BioMAP Diversity Plus: KF3CT Assay for Monocyte Chemoattractant Protein 1 (MCP1/CCL2) Biomarker Activity (AID 2283073); details: primary human keratinocytes with fibroblasts; actives raise or lower the signal
Method in brief: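 Human keratinocyte–foreskin fibroblast co-culture; MCP-1 measured by ELISA 24 h after dosing. Bidirectional fit vs DMSO; cytotoxicity tracked by SRB total protein in parallel cultures.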

[5] = read-out: Matrix Metallopeptidase 9 (MMP9), MMP9 (gene 4318); experiment: BSK_KF3CT_MMP9: BioMAP Diversity Plus: KF3CT Assay for Matrix Metallopeptidase 9 (MMP9) Biomarker Activity (AID 2283074); details: primary human keratinocytes with fibroblasts; actives raise or lower the signal
Method in brief: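 Keratinocyte plus foreskin fibroblast human primary skin co-culture was dosed with chemical and MMP-9 was quantified by ELISA 24 h later. Bidirectional curve fitting used DMSO as negative control and activity baseline.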

[6] = read-out: urokinase plasminogen activator (uPA), PLAU (gene 5328); experiment: BSK_KF3CT_uPA: BioMAP Diversity Plus: KF3CT Assay for urokinase plasminogen activator (uPA) Biomarker Activity (AID 2283075); details: primary human keratinocytes with fibroblasts; actives raise or lower the signal
Method in brief: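 Human keratinocyte plus foreskin fibroblast primary co-culture exposed to chemical for 24 h. uPA levels were quantified by ELISA, and activity was fitted bidirectionally against a DMSO negative-control baseline.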

CD40, CD40 (gene 958) [7] = experiment: BSK_LPS_CD40: BioMAP Diversity Plus: LPS Assay for CD40 Biomarker Activity (AID 2283076); details: primary human HUVEC with PBMC; actives raise or lower the signal
Method in brief: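 HUVEC plus PBMC co-culture stimulated with LPS; CD40 quantified by ELISA 24 h after compound dosing. Fitting was bidirectional relative to DMSO. SRB staining of parallel cultures flagged overt cytotoxicity.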

[8] = read-out: E-selectin (Homo sapiens) (UniProt P16581); experiment: BSK_LPS_Eselectin: BioMAP Diversity Plus: LPS Assay for Eselectin Biomarker Activity (AID 2283077); details: primary human HUVEC with PBMC; actives raise or lower the signal
Method in brief: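 Human umbilical vein endothelial cells co-cultured with PBMC under LPS stimulation; cell-surface E-selectin measured by ELISA 24 h after dosing. Change in either direction versus DMSO, with SRB total-protein staining in parallel cultures for cytotoxicity.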

[9] = read-out: Interleukin-8 (IL8), CXCL8 (gene 3576); experiment: BSK_LPS_IL8: BioMAP Diversity Plus: LPS Assay for Interleukin-8 (IL8) Biomarker Activity (AID 2283078); details: primary human HUVEC with PBMC; actives raise or lower the signal
Method in brief: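 Human umbilical vein endothelial cells co-cultured with PBMC, LPS-stimulated, exposed to compound for 24 h. IL-8 quantified by ELISA; fitted in both directions against DMSO, with SRB total-protein staining of parallel cultures for cytotoxicity.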

[10] = BSK_LPS_SRB: Viability Assessment in the BioMAP Diversity Plus: LPS Assay (AID 2283079); details: primary human HUVEC with PBMC;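 further: total protein by sulforhodamine B absorbance as a cytotoxicity measure; measured one day after compound addition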
Method in brief: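 Co-culture of human umbilical vein endothelial cells and PBMC, read 24 h after dosing. Total protein by 0.1% SRB staining after 10% TCA fixation, absorbance at 560 nm; bidirectional fit against DMSO.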

[11] = read-out: Interleukin-1 alpha (IL1a), IL1A (gene 3552); experiment: BSK_LPS_IL1a: BioMAP Diversity Plus: LPS Assay for Interleukin-1 alpha (IL1a) Biomarker Activity (AID 2283080); details: primary human HUVEC with PBMC; actives raise or lower the signal
Method in brief: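 Human umbilical vein endothelial cells co-cultured with PBMC and stimulated with LPS; IL-1a measured by ELISA 24 h after dosing. Bidirectional fitting against DMSO; cytotoxicity checked by SRB staining in parallel cultures.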

[12] = read-out: Monocyte Chemoattractant Protein-1 (MCP1), CCL2 (gene 6347); experiment: BSK_LPS_MCP1: BioMAP Diversity Plus: LPS Assay for Monocyte Chemoattractant Protein-1 (MCP1) Biomarker Activity (AID 2283081); details: primary human HUVEC with PBMC; actives raise or lower the signal;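 on AC50: secreted MCP-1 protein quantified by ELISA in culture supernatant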
Method in brief: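 Human umbilical vein endothelial cells co-cultured with PBMC, LPS-stimulated; secreted MCP-1 measured by ELISA 24 h after compound addition. Bidirectional curve fitting against DMSO baseline; SRB total-protein staining in parallel cultures for cytotoxicity.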

[13] = BSK_LPS_PGE2: BioMAP Diversity Plus: LPS Assay for Prostaglandin E2 (PGE2) Biomarker Activity (AID 2283082); details: primary human HUVEC with PBMC; actives raise or lower the signal;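 on AC50: secreted prostaglandin E2 measured by ELISA in LPS-stimulated co-culture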
Method in brief: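 HUVEC plus PBMC co-culture stimulated with LPS; secreted PGE2 quantified by ELISA 24 h after chemical dosing. Activity fitted bidirectionally against DMSO as negative control and baseline; parallel SRB total-protein staining served as cytotoxicity check.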

[14] = read-out: Macrophage colony-stimulating factor (MCSF), CSF1 (gene 1435); experiment: BSK_LPS_MCSF: BioMAP Diversity Plus: LPS Assay for Macrophage colony-stimulating factor (MCSF) Biomarker Activity (AID 2283083); details: primary human HUVEC with PBMC; actives raise or lower the signal
Method in brief: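 HUVEC–PBMC co-culture, M-CSF measured by ELISA 24 h after chemical dosing. Fitted in both directions relative to DMSO as negative control; overt cytotoxicity assessed by SRB total-protein staining in parallel cultures.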

[15] = read-out: Tissue Factor, F3 (gene 2152); experiment: BSK_LPS_TissueFactor: BioMAP Diversity Plus: LPS Assay for Tissue Factor Biomarker Activity (AID 2283084); details: primary human HUVEC with PBMC; actives raise or lower the signal
Method in brief: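 Human umbilical vein endothelial cells co-cultured with PBMC were dosed with compound. Cell-surface CD142 was measured by ELISA 24 h later. Activity was fitted bidirectionally against DMSO, with SRB total-protein staining in parallel cultures for cytotoxicity.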

[16] = read-out: Tumor necrosis factor (Homo sapiens) (UniProt P01375); experiment: BSK_LPS_TNFa: BioMAP Diversity Plus: LPS Assay for Tumour Necrosis Factor alpha (TNFa) Biomarker Activity (AID 2283085); details: primary human HUVEC with PBMC; actives raise or lower the signal;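 on AC50: TNFa protein level quantified by ELISA in the co-culture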
Method in brief: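 Human umbilical vein endothelial cells co-cultured with PBMC were exposed to test chemical and TNFa measured by ELISA 24 h after dosing. Bidirectional curve fitting was done relative to DMSO as negative control and baseline.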

[17] = read-out: Vascular cell adhesion molecule 1 (VCAM1), VCAM1 (gene 7412); experiment: BSK_LPS_VCAM1: BioMAP Diversity Plus: LPS Assay for Vascular cell adhesion molecule 1 (VCAM1) Biomarker Activity (AID 2283086); details: primary human HUVEC with PBMC; actives raise or lower the signal
Method in brief: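 Human umbilical vein endothelial cells co-cultured with peripheral blood mononuclear cells under LPS stimulation were exposed to test chemical for 24 h. VCAM-1 levels were then measured by ELISA, with bidirectional curve fitting relative to DMSO as negative control and baseline.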

CD38, CD38 (gene 952) = experiment: BSK_SAg_CD38: BioMAP Diversity Plus: SAg Assay for CD38 Biomarker Activity (AID 2283087); details: primary human HUVEC with PBMC; actives raise or lower the signal
Method in brief: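 Fluorescence ELISA of cell-surface CD38 served as the read-out, with either increase or decrease fitted against DMSO controls. Cells were a human umbilical vein endothelium plus PBMC co-culture under SEB/TSST-1 stimulation, measured 24 h after dosing.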

CD40, CD40 (gene 958) [18] = experiment: BSK_SAg_CD40: BioMAP Diversity Plus: SAg Assay for CD40 Biomarker Activity (AID 2283088); details: primary human HUVEC with PBMC; actives raise or lower the signal
Method in brief: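 HUVEC plus PBMC co-culture, superantigen-activated, with CD40 read by ELISA 24 h after dosing. Curves fitted in both directions against DMSO. Overt cytotoxicity checked by parallel SRB total-protein staining.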

CD69, CD69 (gene 969) = experiment: BSK_SAg_CD69: BioMAP Diversity Plus: SAg Assay for CD69 Biomarker Activity (AID 2283089); details: primary human HUVEC with PBMC; actives raise or lower the signal;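 on AC50: cell surface CD69 protein quantified by ELISA with fluorescence detection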
Method in brief: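 ELISA, fluorescence read-out: CD69 on human umbilical vein endothelial cell + PBMC co-culture, 24 h post-dosing. Gain or loss of signal fitted bidirectionally against DMSO baseline.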

Measured: AC50

Sequence of E-selectin (Homo sapiens) (P16581 whole entry, looked up): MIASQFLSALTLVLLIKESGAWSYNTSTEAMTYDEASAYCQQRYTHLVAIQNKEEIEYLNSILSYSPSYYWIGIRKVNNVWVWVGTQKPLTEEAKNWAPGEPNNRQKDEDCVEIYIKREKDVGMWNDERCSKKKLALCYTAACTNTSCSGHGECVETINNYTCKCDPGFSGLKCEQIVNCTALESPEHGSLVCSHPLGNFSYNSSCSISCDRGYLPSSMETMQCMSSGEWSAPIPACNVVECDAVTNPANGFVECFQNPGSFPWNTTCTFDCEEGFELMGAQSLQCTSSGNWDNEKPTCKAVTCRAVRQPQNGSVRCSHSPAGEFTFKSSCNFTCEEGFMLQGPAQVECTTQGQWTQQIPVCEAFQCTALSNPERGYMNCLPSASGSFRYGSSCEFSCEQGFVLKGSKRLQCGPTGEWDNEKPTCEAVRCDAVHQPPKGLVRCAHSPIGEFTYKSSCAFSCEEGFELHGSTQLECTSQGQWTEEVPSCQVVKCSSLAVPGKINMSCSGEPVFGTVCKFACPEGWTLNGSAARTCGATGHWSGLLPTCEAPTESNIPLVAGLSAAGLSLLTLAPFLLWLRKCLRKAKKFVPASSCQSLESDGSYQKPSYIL
Sequence of Tumor necrosis factor (Homo sapiens) (P01375 whole entry, looked up): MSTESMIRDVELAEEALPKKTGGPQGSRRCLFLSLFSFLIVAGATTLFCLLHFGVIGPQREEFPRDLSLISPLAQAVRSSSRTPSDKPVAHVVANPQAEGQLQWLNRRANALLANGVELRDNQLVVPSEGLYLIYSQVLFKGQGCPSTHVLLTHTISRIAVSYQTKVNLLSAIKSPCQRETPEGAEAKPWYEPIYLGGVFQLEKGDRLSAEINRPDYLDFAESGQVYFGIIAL

CC(C)c1nnc2ccc(-c3ocnc3-c3cc(F)ccc3F)cn12
active: [8] 248 nM | [9] 148 nM | [11] 148 nM | [12] 4600 nM | [13] 346 nM | [15] 356 nM | [16] 148 nM | [17] 979 nM | CD69, CD69 (gene 969) 3590 nM
inactive: all other assays above

OC(CCl)CCl
inactive: all assays above

CC(C)CC(C)O (stereo not given)
inactive: all assays above

NC(=O)N1c2ccccc2C=Cc2ccccc21
inactive: all assays above

Cc1ncc([C@@H](CCCCCCc2ccc3c(n2)NCCC3)CC(=O)O)cn1
inactive: all assays above

CCCCCCCCCC
inactive: all assays above

O=C(O)c1ccc2c(c1)nc(C(=O)NC1CCN(C3CC3)CC1)n2Cc1cc(-c2ccc(Cl)s2)on1
inactive: all assays above

Cc1ccc(S(=O)(=O)NC(=O)NN2CCCCCC2)cc1
inactive: all assays above

O=S1(=O)CCCO1
inactive: all assays above

O=C(O)[C@H](O)[C@@H](O)C(=O)O
inactive: all assays above

CC(C)CCCCCCOC(=O)C1CCCCC1C(=O)OCCCCCCC(C)C (stereo not given)
inactive: all assays above

COS(C)(=O)=O
inactive: all assays above

c1ccc2c(c1)-c1cccc3c1c-2cc1ccccc13
active: [15] 552 nM
inactive: all other assays above
